Results published in ChEMBL document CHEMBL4513216, “Probing the Open Global Health Chemical Diversity Library for Multistage-Active Starting Points for Next-Generation Antimalarials” (ACS Infect Dis, 2020).
Out of some 69,000 compounds screened, about 8,600 (12%) showed an effect of 50% or more. The list comes from a sample in which strong results are over-represented; it also holds similar structures and randomly drawn compounds.

test system: Plasmodium berghei; assay: Screen against P. berghei liver stage (PbLuc), transformed with Luciferase, at 10uM; assay type: functional, HepG2; details: tested at 10 uM

Compound | INHIBITION
CC(C)(C)n1cc(C2=CCN(CCc3ccccn3)CC2)cn1 | 18.7%
O=C(NCc1cccnc1)c1nc2c(s1)CCCN2C(=O)C1CC1 | 27.6%
Cc1ncsc1CCN(C)C(=O)CCc1nc2cccnc2n1C | -51%
O=C1CC[C@H]2[C@H](CCN2c2ccccn2)N1CC1CCOCC1 | 12.7%
CN(C)C(=O)NC1COC2(CCN(Cc3ccco3)CC2)C1 (stereo not drawn) | 27.6%
Cc1cc(C(=O)NC2(c3cccc(F)c3)CCOCC2)no1 | 20.6%
CCC1CCCCN1C(=O)Cn1nc(-c2cc(C)oc2C)cc(N)c1=O (stereo not drawn) | 37.5%
CCN1CC[C@]2(CN(C(=O)C3CCOCC3)C[C@H]2c2ccccc2)C1=O | 20.1%
COCCCN1CCN(CC2CCCO2)CC1 (stereo not drawn) | 17.5%
Cn1cc(-c2cnc(N3CCCC3)nc2)cc1C(=O)N1CCOCC1 | -18.4%
CC(=O)Nc1ccc(Oc2cccc(CN3CCCC3)c2)cc1 | 27.9%
CC(Oc1cc(Cl)cc(Cl)c1)C(=O)NCCS(N)(=O)=O (stereo not drawn) | 34.7%
Cc1cnn(CCNCc2cc(-c3ccccc3)no2)c1 | 20.4%
Cc1cc(CN2CCCC(Cn3cncn3)C2)on1 (stereo not drawn) | 35.3%
O=C(Cc1ccc(F)cc1)N1CCCCC1c1ccn2ccnc2n1 (stereo not drawn) | 7.39%
O=C(c1ccc[nH]1)N1CCCC2(CCCN2Cc2cccnc2)C1 (stereo not drawn) | 12.1%
Nc1nccnc1C(=O)NC1CCN(Cc2ccccc2)C1 (stereo not drawn) | -14.5%
c1cncc(COc2ccccc2CNC2CCc3ncnn3C2)c1 (stereo not drawn) | -4.823%
CS(=O)(=O)N1CCc2sc(C(=O)NCc3ccncc3)cc21 | 41.1%
CC(C)(C)c1nc(CN(Cc2cccs2)C2CCS(=O)(=O)C2)no1 (stereo not drawn) | 34.7%
COCCCNC(=O)CN(C)C(=O)CN(C)c1ccc(C#N)cn1 | -12.1%
CC(Oc1ccc(F)cc1F)C(=O)N1CCC2(CCCO2)CC1 (stereo not drawn) | 14.9%
Cc1cc(Cl)ccc1NCC(=O)Nc1cc(C(C)(C)C)no1 | 24.7%

Compound | INHIBITION
CCc1noc(C(C)N(C)CC(=O)Nc2cccc(C)n2)n1 (stereo not drawn) | -29.2%
Cn1cccc1C(=O)N1CCO[C@@H]2CN(Cc3nccs3)C[C@@H]2C1 | -28.5%
CCOc1ccc2ccccc2c1CNCC1CCNCC1 | 49.2%
OCCNc1cc(-c2nccnc2N2CCCC2)c2cc[nH]c2n1 | 37.7%
Cc1cnn(C2CN(CC(O)COc3ccc(C#N)cc3)C2)c1 (stereo not drawn) | 72.7%
Cc1csc(NC(=O)c2cnc(C3CCNCC3)cn2)n1 | 24.4%
Cc1noc(C)c1CN1C[C@H](C)[C@]2(CCN(Cc3cccnc3)C2=O)C1 | 13.7%
O=C1CO[C@@H]2CN(CC3CCOC3)C[C@H]2N1Cc1cccc(F)c1 (stereo partly drawn) | 27.6%
CC(C)c1nccn1CCC(=O)NCC(C)(O)c1ccco1 (stereo not drawn) | -33.4%
CN(C)c1cc(CNC(=O)CC2CCCCC2)ccn1 | 4.34%
Cn1cc(N2CCC3(CCCN(Cc4ccc(F)cc4)C3)C2=O)cn1 (stereo not drawn) | 67.2%
CCc1noc(C(C)N2CCN(c3ncnc4sccc34)CC2)n1 (stereo not drawn) | 61.7%
O=C(NC1(c2cccc(F)c2)CCOCC1)c1cc[nH]n1 | 13.5%
Cc1cccc(C(C)(C)NC(=O)CCS(C)(=O)=O)c1 | 51%
Cc1ccc2c(n1)N(CCn1cccn1)CCN(CC1CC1)C2 | -6.3%
CC(Oc1cccc(Cl)c1)C(=O)Nc1cnn(CCN(C)C)c1 (stereo not drawn) | 60%
CCC(CO)N(Cc1ccncc1)Cc1c[nH]nc1-c1ccc(F)cc1 (stereo not drawn) | 57.6%
Cc1ccc(CN2CCO[C@@H]3C[C@@H](C(=O)NC(C)C)C[C@H]32)o1 | -26.5%
Nc1nc(Nc2ccccc2)cc(N2CCNCC2)n1 | 12.5%
c1cnn(CC2CN(c3ncnc4c3CCC4)CCO2)c1 (stereo not drawn) | -7.17%
CCN(CC(=O)N(C)C)S(=O)(=O)c1cnc2c(c1)c(C)nn2C | 51.1%
CCc1noc(CS(=O)(=O)Cc2ccccc2Cl)n1 | 52.6%
C/C=C(\C)CN1C[C@H](NC(=O)CN2CCCC2=O)[C@@H](c2ccc(C)o2)C1 | 18.3%

Compound | INHIBITION
O=C(Cc1c(F)cccc1Cl)NC1CCCCNC1=O (stereo not drawn) | -1.85%
CCOC(=O)C1(O)CCN(C(=O)Nc2ccc(CC)cc2)CC1 | -62.8%
CN1CCN(C(CNC(=O)c2ccc(Cl)cc2F)c2cccs2)CC1 (stereo not drawn) | 66.7%
Cc1ncsc1C(=O)NCCSCc1cccs1 | 63.4%
CN(Cc1cccc(-n2cccn2)c1)Cc1cccs1 | -29%
Cc1noc2nc(C3CCN(CC4CCCCC4)CC3)cc(C(F)F)c12 | 59%
CN1C(=O)CC(c2cnn(C)c2)C12CCN(C(=O)c1ccno1)CC2 (stereo not drawn) | 14.8%
CCN1CCC(NC(=O)CN2CCCCC2Cn2cncn2)CC1 (stereo not drawn) | -36.1%
CN1CCC(N(C)CCC(=O)N2CCC(Oc3ccc(Cl)cc3)CC2)C1 (stereo not drawn) | 67.4%
Cc1nc(C(=O)N2CCCC2c2c(C)nn(C)c2Cl)ccc1C#N (stereo not drawn) | 0.914%
COc1ccccc1-c1cc(C(=O)N2CCCC2)c2cnn(C)c2n1 | 44.1%
Cc1cnn(CCNCc2csc(-c3ccc(C(N)=O)cc3)n2)c1 | 43.6%
CC1(C)CN=C(N2CCN(CC3CCOC3)CC2)S1 (stereo not drawn) | 32%
CCCc1nnc(N2CCC3(CC2)CC(=O)NC(=O)C3)o1 | -10.2%
CC(C)C[C@H](NCc1cc(O)c2cccc(F)c2n1)C(N)=O | 3.03%
CN1C(=O)C2(CCN(C(=O)c3ccccc3)CC2)c2cccc(F)c21 | 43.8%
CS(=O)(=O)c1cncnc1C1CCCN(C(=O)Nc2ccc(F)cc2)C1 (stereo not drawn) | -18.555%
CN(C)c1cc(CNC(=O)c2ccccc2S(C)(=O)=O)ccn1 | -19.4%
CC(C)(C)Nc1c(C2CCCN(C(=O)C3CC3)C2)nc2ccccn12 (stereo not drawn) | 14.05%
Cc1cc(C)n(CCCN(C)C(=O)CN2CC3(CCNCC3)OC2=O)n1 | 25.8%
CCC(O)CN1CCN(C(=O)c2ccn(-c3ccccc3)n2)CC1 (stereo not drawn) | 2.3%
O=c1c2cnc(N3CCCCC3)nc2ccn1-c1ccccc1F | -2.04%
CCn1cc(NC(=O)CN2CCC(Oc3ccc(F)cc3)CC2)c(C)n1 | 58%

Compound | INHIBITION
CN1CCCC(c2cccc(-c3ccccc3F)n2)C1 (stereo not drawn) | 31.15%
COCCN1C[C@H]2CN(Cc3cccc(OC)c3)CCN2C1=O | 24.8%
O=C(COC1CCCC1)N1C[C@@H]2CN(Cc3ccoc3)CCO[C@@H]2C1 | 29.8%
CCCN1CCN(S(=O)(=O)c2ccccc2OC)[C@H]2CS(=O)(=O)C[C@H]21 | 65.7%
c1cc(CN2CCCC(c3noc(C4CC4)n3)C2)no1 (stereo not drawn) | 51.6%
O=C(Cn1cccc(S(=O)(=O)N2CCCC2)c1=O)c1ccccc1Cl | 16.6%
Cc1cccc(C)c1OCC(=O)N1CCOCC1c1ncon1 (stereo not drawn) | -53.2%
COc1cccc2ccc(CN3CCN(c4ccncc4)CC3)nc12 | 25.3%
O=C(COc1ccccc1)NCC1CCN(Cc2ccsc2)CC1 | 27%
Cc1ccnn1CC(=O)N(C)Cc1cnn(-c2ccccc2)c1 | 50.8%
Cc1nc(NC2CCCCC2)cc(C2CCCNC2)n1 (stereo not drawn) | 28.3%
CSC(C)C(=O)N(C)CC(=O)Nc1ccc(Br)cn1 (stereo not drawn) | -17.6%
COc1ncc(NS(=O)(=O)c2ccc(OC)c(C)c2)c(OC)n1 | 69.6%
Cc1noc(-c2ccnc(Oc3ccccc3CN3CCCCC3)c2)n1 | 56.3%
CCc1cnc(CN2CCC(N(C)Cc3noc(C4CC4)n3)C2)o1 (stereo not drawn) | 23.4%
O=S(=O)(C1CC1)N1CCCn2cnc(COc3cccnc3)c2C1 | -4.26%
CCn1nc2c(cc1=O)CN(CC(=O)N(C)c1nccs1)CC2 | 50.7%
O=C(N[C@H]1CCCC[C@@H]1O)c1cccc(-c2nc3ccccc3[nH]2)c1 | -13.2%
CC(C)(C)c1nc(CN(Cc2ccccc2Cl)C2CCCC2)no1 | 9.35%
NC(=O)CCC1CCCN(c2ccnc3cc(F)ccc23)C1 (stereo not drawn) | 79.3%
Cc1cnc(NC2CCc3c(ccc(=O)n3CC3CC3)C2)nc1 (stereo not drawn) | 81.5%
COc1ccccc1CCNC(=O)CNCC1CN(C)CCO1 (stereo not drawn) | 11%
Cc1cccc(CN2CC3(CCN(S(=O)(=O)C4CC4)CC3)OCC2=O)n1 | 7.53%

Compound | INHIBITION
Cn1c(C2CCCN2C(=O)c2cn(CCN)nn2)nc2ccccc21 (stereo not drawn) | 28%
COc1ccc(CN2CCC(C(N)=O)CC2)cc1SC(F)(F)F | 52.2%
CC(=O)N1CCOC(c2cncc(CCC(N)=O)n2)C1 (stereo not drawn) | 10.9%
CC(C)(C)NC(=O)CN1CCNCC1 | -30%
CCO[C@H]1C[C@@H](O)C12CCN(C1Cc3ccccc3C1)CC2 | 50.3%
Cc1nn(C)c(N2CCOCC2)c1CNC(C)c1ccccn1 (stereo not drawn) | 36.2%
COCc1cccc(C(=O)N2C[C@@H]3CC[C@H]2CN(Cc2cscn2)C3)n1 | -38.6%
Cc1cccc(OCC2CCCN(C(=O)Cn3ccccc3=O)C2)c1 (stereo not drawn) | 13.6%
CC(C)N(C)Cc1nnc2n1CCCN(S(=O)(=O)C1CC1)C2 | 36.4%
Fc1ccc(C2CCCN2Cc2nc(Cc3ccccc3F)no2)cc1 (stereo not drawn) | 25.8%
COc1cc(C(=O)NS(=O)(=O)c2cccc(C#N)c2)cc(OC)c1Br | 34.7%
Cc1nccn1-c1nccnc1C1CCCN(C2CCCC2)C1 (stereo not drawn) | 59.45%
Cc1ccc(C(=O)N2C[C@@H]3CCN(c4cccnc4)C[C@@H]3C2)cn1 | 19.4%
CCn1ccc(NC(=O)CCc2c(C)noc2C)n1 | 38.7%
O=C1CC(c2ccsc2)c2sc(C(=O)O)c(-c3ccc(F)cc3)c2N1 (stereo not drawn) | -8%
Cn1cc(CC2CCN(C(=O)NCc3cccc(C#N)c3)C2)cn1 (stereo not drawn) | 8.55%
CN(C)C(=O)N1CC2(CCNCC2)c2cc(F)ccc21 | -15.5%
COc1ccc2c(c1)C(C(=O)N(C)CCCc1nccn1C)CC(=O)N2 (stereo not drawn) | 23%
CC1N(CC2CC2)C(=O)COC12CCN(C(=O)c1ccncc1)CC2 (stereo not drawn) | 48.2%
COc1ncccc1NC(=O)N(C1CC1)C(C)C(C)C (stereo not drawn) | 31.3%
COc1ccccc1-c1csc(NC(=O)N2CCN(C)CC2C)n1 (stereo not drawn) | -9.08%
